Test results as given in PMC4336329 (PLoS ONE, 2015).
About 14,000 (4.5%) of roughly 310,000 compounds showed an effect of 50% or more. Effects have a minus sign here. This is one part of a sample in which strong results are shown more often than they occur.

target: human ether-à-go-go-related gene (hERG) potassium channel (human, UniProt Q12809); experiment: primary screen, population patch clamp on CHO cells stably expressing hERG; higher = less effect of the substance
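Further: peak tail current of the secondary pulse compared with the same well before compound.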

human ether-à-go-go-related gene (hERG) potassium channel, sequence (Q12809 whole entry, looked up): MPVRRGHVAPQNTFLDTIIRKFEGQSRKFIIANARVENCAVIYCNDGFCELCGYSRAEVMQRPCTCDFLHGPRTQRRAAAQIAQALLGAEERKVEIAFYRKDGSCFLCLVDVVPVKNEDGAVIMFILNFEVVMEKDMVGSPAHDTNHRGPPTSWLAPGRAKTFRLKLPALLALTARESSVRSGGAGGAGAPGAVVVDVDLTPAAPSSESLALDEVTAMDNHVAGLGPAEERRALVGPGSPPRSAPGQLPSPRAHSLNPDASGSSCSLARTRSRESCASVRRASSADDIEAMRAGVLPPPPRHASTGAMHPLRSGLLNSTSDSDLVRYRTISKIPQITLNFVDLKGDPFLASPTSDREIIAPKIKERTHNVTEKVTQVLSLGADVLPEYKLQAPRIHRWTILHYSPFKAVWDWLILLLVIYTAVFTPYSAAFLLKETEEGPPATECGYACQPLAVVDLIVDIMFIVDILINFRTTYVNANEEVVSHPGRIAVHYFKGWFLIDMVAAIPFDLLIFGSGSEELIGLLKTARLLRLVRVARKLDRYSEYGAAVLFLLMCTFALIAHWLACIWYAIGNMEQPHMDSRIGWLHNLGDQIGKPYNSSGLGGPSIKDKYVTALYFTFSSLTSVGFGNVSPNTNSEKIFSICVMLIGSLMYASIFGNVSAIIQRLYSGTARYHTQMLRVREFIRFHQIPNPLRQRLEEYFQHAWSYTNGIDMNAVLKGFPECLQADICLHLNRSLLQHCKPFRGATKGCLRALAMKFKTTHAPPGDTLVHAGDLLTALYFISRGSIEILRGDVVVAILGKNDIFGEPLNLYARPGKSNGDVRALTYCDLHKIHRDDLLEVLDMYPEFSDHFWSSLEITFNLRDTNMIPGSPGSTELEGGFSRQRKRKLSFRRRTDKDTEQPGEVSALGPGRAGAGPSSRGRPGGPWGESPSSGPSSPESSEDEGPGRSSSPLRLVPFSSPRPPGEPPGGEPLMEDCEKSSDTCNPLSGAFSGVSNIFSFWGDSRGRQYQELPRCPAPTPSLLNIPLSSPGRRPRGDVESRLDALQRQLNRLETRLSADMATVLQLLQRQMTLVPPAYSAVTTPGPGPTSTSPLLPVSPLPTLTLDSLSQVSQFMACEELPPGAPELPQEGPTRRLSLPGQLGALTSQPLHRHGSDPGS

Structure (SMILES)	hERG current change (%, negative = inhibition) at 10uM [%]
c1ccc(CCCN2CCN(c3ccccc3)CC2)cc1	-61.3
Cc1cc(-c2ccc(C)c(S(=O)(=O)NCC3CCN(Cc4ccc(F)cc4)CC3)c2)on1	-66.2
CCOc1ccc(-n2c(C)cc(C(=O)NS(=O)(=O)c3ccc(C)cc3)c2C)cc1	-32.3
COc1ccc(-c2nn(C)c(=O)c3ccccc23)cc1CNC(=O)C1CCCCC1	-56.3
O=[N+]([O-])c1ccc(S(=O)(=O)NCC(c2cccnc2)N2CCOCC2)cc1 (centres unmarked)	-22
Cc1nnc2ccc(Oc3ccc(-c4ccccc4)cc3)nn12	-5.63
COc1ccccc1CC(=O)N(Cc1ccccc1)c1ccc(C)cc1	-16
COC1(OC)N=C(N)C2(C#N)C(c3ccc(F)cc3)C12C#N (centres unmarked)	5
CCOc1ccccc1NC(=O)Nc1ccc(OC)nc1	14.7
Cc1cc(NC(=O)CN2C(=O)NC(C)(c3ccc(Cl)cc3)C2=O)no1 (centres unmarked)	39.2
O=C(N/N=C/c1cccs1)c1ccco1	11.8
CC1CCN(CC(C)CNC(=O)c2cc(-c3ccccn3)nc3ccccc23)CC1 (centres unmarked)	-62.5
Cc1ccc(NC(=O)N2C(=O)C3(OCCO3)c3ccccc32)cc1	18.2
CCCCN(C)CCN1C(=O)C2C(C(=O)Nc3ccc(C)cc3)C3C=CC2(O3)C1C(=O)NC1CCCCC1 (centres unmarked)	-26.1
Cc1occc1-c1nnc(SCC(=O)NC(C)(C)C)n1C(C)c1ccccc1 (centres unmarked)	-11.8
CN(CC(=O)Nc1ccccc1Cl)C(=O)C1CCN(C(=O)c2ccc(Cl)cc2)CC1	-35.1
COc1cc(Cl)c(C)cc1NC(=O)CCCn1c(=O)oc2ccccc21	-58.7
COc1ccc2nc(C)cc(N3CCC(C(N)=O)CC3)c2c1	-33.7
Cc1ccc(/C=N/NC(=O)CSc2nc3ccccc3n2C)s1	-17.4
COc1ccc([C@H]2CC(=O)C=C(c3ccc4ncccc4c3)C2)cc1	-3.25
O=C(NCC1CCN(Cc2ccccc2F)CC1)Nc1ccccc1F	-22.5

Structure (SMILES)	hERG current change (%, negative = inhibition) at 10uM [%]
C=CCc1cc(OC)ccc1OCC(O)CN1CCN(c2ccc(OC)cc2)CC1.Cl (centres unmarked)	-71.2
O=C(CSc1nnc(-c2cccnc2)n1Cc1ccccc1)NCc1ccco1	-1.17
NC(=O)C(=O)N/N=C/c1c[nH]c2ccc(Br)cc12	12.7
COc1ccc(OC)c(NS(=O)(=O)c2ccc(NC(=O)c3ccc(NS(C)(=O)=O)cc3)cc2)c1	14.2
CCOc1ccc2oc(C(=O)NCC(C)(C)CN(C)C)c(C)c2c1.Cl	-54.5
CCOC(=O)c1ccc(NC(=O)C2CCCN(S(=O)(=O)c3ccc(F)cc3)C2)cc1 (centres unmarked)	-15.1
CCN(CC(O)COc1ccc(OCC(O)CN(CC)C2CCCCC2)cc1)C1CCCCC1 (centres unmarked)	22.2
C/C(=C\c1ccccc1)CN1CCC(C(=O)N2CCC(C)CC2)CC1.O=C(O)C(=O)O	-63
CCC(=O)N1CCN(c2ccc(NC(=O)c3ccc(Br)o3)cc2)CC1	-26.9
O=C1N(Cc2cccc(Cl)c2)C[C@@H]2C[C@@H](c3ccc4nonc4c3)N3CCC[C@@]123	-55.1
Cc1ccccc1NC(=S)NC(C)C(c1ccccc1)N1CCN(C)CC1 (centres unmarked)	-12.5
CN(C)S(=O)(=O)Oc1ccsc1C(=O)Nc1ccc(Br)cc1	-12.2
CCn1c(SCC(=O)N2CCOCC2)nc2sc3c(c2c1=O)CCCC3	-5.19
Cc1ccc(C)c(NC(=O)CSc2nnc3n2CCCCC3)c1	11
Cc1cc(=O)[nH]c(N/N=C/c2c(C)oc3ccccc23)n1	-0.943
O=C(NCC(=O)N1CCN(C(=O)c2ccco2)CC1)c1cccc(Cl)c1	-48.6
COc1cc(C)c(C(=O)Oc2cc(C)c(C(=O)O)c(O)c2)c(O)c1	11.5
CC(=O)OCc1cc(-c2nc3ccccc3[nH]c2=O)nn1-c1ccc(Cl)cc1	18
Oc1ccc(Br)cc1CNc1cnc2ccccc2c1	16.4
CC(C)CN(C(=O)c1ccc([N+](=O)[O-])s1)c1c(N)n(Cc2ccccc2)c(=O)[nH]c1=O	10.3
COc1cccc(N2CCN(C(=O)c3cn(Cc4ccccc4)nc3-c3cccnc3)CC2)c1	-12.9

Structure (SMILES)	hERG current change (%, negative = inhibition) at 10uM [%]
O=C(N/N=C/c1ccc(O)cc1)NC12CC3CC(CC(C3)C1)C2	-55.7
CCOC(=O)c1ccc(OCCOc2ccccc2C)cc1	24
CCOC(=O)N1CCC(N(CCN(C)C)C(=S)Nc2ccccc2C)CC1	3.33
COc1cccc(NC(=O)C(c2ccccc2)N2CCNC(=O)C2)c1 (centres unmarked)	-7.23
COc1ccc(C(C)=O)cc1COC(=O)CCNS(=O)(=O)c1ccc(C)c(C)c1	-38.3
COc1ccccc1CCNS(=O)(=O)c1cn(C)nc1C	1.14
Cc1oc(-c2cccs2)nc1CN1CCN(CC(C)C)C(CCO)C1 (centres unmarked)	5.96
Cn1c(CN2CCCC2)nc2cc(NC(=O)COc3ccccc3)ccc21	-34.1
COc1ccc(CNC(=O)NC2CCCCC2)cc1	2.13
Cn1c(=O)[nH]c(=O)c2c1nc(N1CCCCC1)n2CCSc1nc2ccccc2o1	11.1
Cc1c(Br)c(=O)oc2c(Br)c(O)ccc12	19.9
C[C@H](C(=O)NCc1ccccc1)C(=O)c1ccccc1	18
COc1ccc(COC(=O)C2CCN(C(=O)c3ccc(Cl)cc3)CC2)cc1F	-52.2
COC(=O)c1ccc2c(c1)C(=O)/C(=C/c1ccc(O)cc1)O2	18.2
O=C1OC(/C=C/c2ccccc2)=NC/1=C\c1cccnc1	19.4
C/C(NC(=O)c1ccccc1)=C1/C(=O)CC2C1C2(C)C (centres unmarked)	2.15
CCCn1c(=O)c(C(=O)Nc2ncccc2O)c(O)c2ccccc21	11.1
COc1ccc(C(=O)NC2CCCCCC2)cc1S(=O)(=O)N1CCCc2ccccc21	11.3
CCN1CCN(S(=O)(=O)c2ccc(C(=O)Nc3sc4c(c3C(N)=O)CCN(CC)C4)cc2)CC1	12.4
O=C(CSc1nnc(-c2ccccc2)c(-c2ccccc2)n1)NC1CCS(=O)(=O)C1 (centres unmarked)	17.3
O=C(Nc1ccc(N2CCOCC2)c(Cl)c1)c1ccc(F)cc1	-3.11

Structure (SMILES)	hERG current change (%, negative = inhibition) at 10uM [%]
Cc1ccc(-c2noc(CCCN3C(=O)c4ccccc4C3=O)n2)cc1	9.03
COC(=O)c1ccc(-c2cc(C(=O)O)c3cc4c(cc3n2)OCCO4)cc1	-0.776
COc1ccc(S(=O)(=O)NCC(c2ccc(C)cc2)N2CCN(C)CC2)cc1 (centres unmarked)	-51.9
O=C(CCC(=O)N1CCOc2ccccc21)NCCCc1ccccc1	-17.5
COC(=O)c1ccc(CN2C(=O)NC3(CCCCC3)C2=O)cc1	11.2
CSc1nc(C)cc(C)c1S(=O)(=O)c1ccccc1C	7.41
COc1cccc(OCc2cc(C(=O)N3CCN(C(=O)c4ccco4)CC3)no2)c1	-51.7
CN1CCC(N(C)c2nc(-c3ccccc3)nc3ccccc23)CC1	-70.4
O=C(Nc1cccc2ncccc12)c1cccc(F)c1	-11.1
Cn1c(=O)[nH]c(=O)c2c1nc(N(CCO)Cc1ccccc1)n2CCCc1ccccc1	-64.6
O=C(O)c1ccc(N2CCN(Cc3ccc4c(c3)OCO4)CC2)c([N+](=O)[O-])c1	17.3
C/C(Cl)=C\Cn1c(O)c(N=NC(N)=S)c2cc(Br)ccc21	8.96
O=c1cc(-c2ccccc2)[nH]c2ccc(F)cc12	5.52
CC(=O)Nc1cccc(C(=O)Nc2ccccc2C(=O)O)c1	7.39
Cc1cc(C)c(OCCN2CCOCC2)c(Cl)c1	8.09
CCN(CC)CCN(C(=O)CCOc1ccccc1)c1nc2c(F)cc(F)cc2s1.Cl	-8.13
CC/C(C)=N/NC(=O)c1[nH]c2ccc(C)cc2c1-c1ccccc1	0.516
Cc1csc(NC(=O)c2ccc(COc3ccccc3)o2)n1	-17.7
CCC1(C)Cc2c(sc3nc(SC)nc(N)c23)CO1 (centres unmarked)	-7.82
COc1cc(C(CCN2CCCC2)c2c(OC)cc(OC)c3c(-c4ccccc4)cc(=O)oc23)cc(OC)c1OC (centres unmarked)	-70.8
